# Screening data as filed in PubChem.
# Hits are enriched below; roughly 11% of the tested compounds scored in any of these assays.
# ALDH1A1 block = qHTS Assay for Inhibitors of Aldehyde Dehydrogenase 1 (ALDH1A1). Aldehyde dehydrogenase 1A1 (Homo sapiens), P00352. Purified ALDH1A1, NADH fluorescence, propionaldehyde substrate. Potency, µM (titrated, usually from 75.3 µM), for inactives: at the top dose activity, negative = inhibition, most hits filed as inhibitors. 220,000 compounds, 7.3% hits. AID 1030, 2008;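 note: potency is the fitted concentration of half-maximal effect; plate controls were no enzyme wells and a reference inhibitor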
# PNC assembly inh = High Content Assay for Compounds that inhibit the Assembly of the Perinucleolar Compartment; activity change (PNC), negative = inhibition, % at 10 µM; 140,000 compounds, 3.1% hits; AID 2417, 2010; PC3M PTB-GFP, PNC prevalence imaging, 16 h; active compounds read low;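 active = readout at or below -70, meaning at least 70% loss of cells showing the perinucleolar compartment, a nuclear body marking cancer cells; inconclusive = readout between -30 and a set limit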;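 note: plate controls were DMSO wells for no effect and camptothecin positive control wells for full effect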
#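 Read-out is percentage of cells bearing a perinucleolar compartment, from automated 20x imaging of fixed, Hoechst-stained PC3M PTB-GFP cells. Cells were seeded 4 h, then exposed 16 h to compound (23 nl of library stock) in duplicate plates.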
# HPGD inh = qHTS Assay for Inhibitors of HPGD (15-Hydroxyprostaglandin Dehydrogenase); purified HPGD, NADH fluorescence kinetic, PGE2 substrate; 150,000 compounds, 4.3% hits; AID 894, 2007; Potency, µM, for the others: top-dose activity change, negative = inhibition, usual class: inhibitors; 15-hydroxyprostaglandin dehydrogenase [NAD(+)] (Homo sapiens), P15428; note: potency is the fitted concentration of half-maximal effect
# Target sequence (P15428 whole entry, looked up): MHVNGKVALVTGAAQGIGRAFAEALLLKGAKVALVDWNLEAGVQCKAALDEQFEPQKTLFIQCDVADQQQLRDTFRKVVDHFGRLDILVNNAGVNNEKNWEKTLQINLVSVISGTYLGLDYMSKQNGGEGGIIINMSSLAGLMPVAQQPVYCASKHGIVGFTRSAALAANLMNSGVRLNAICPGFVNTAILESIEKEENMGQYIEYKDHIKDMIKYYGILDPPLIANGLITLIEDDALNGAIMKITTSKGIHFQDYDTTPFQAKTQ
#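 20 nM HPGD preincubated 15 min at room temperature with compound in 50 mM Tris-HCl pH 8, 0.01% Tween 20. Started with 1 mM NAD+ and 30 uM prostaglandin E2; NADH fluorescence (360/450 nm) read 5 times over 30-s intervals, last minus first.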
# Starred values were filed as active, the others as inactive; ? = inconclusive; . = no result given; [ ] = dose if it differs, or a comment. Unless noted, calls come from the whole dose curve; as a rule, active = well fitted inhibition curve with a large enough effect (not every such curve was filed as active); inconclusive = small, poorly fitted or top-dose-only effect, or another doubt; inactive = no such curve, though single readings can be large or run the other way. Unless noted, % is set by controls: 0 for no effect and ±100 for the full control effect.
SMILES,ALDH1A1 block,PNC assembly inh,HPGD inh
CCc1c(C)nc(N)n2c(SCC(=O)N3CCN(c4ccccc4OC)CC3)nnc12,1.0%,34.8,-11.3%
O=c1cc(-c2ccccc2O)oc2c(O)c(O)ccc12,2.51µM*,.,10µM*
CCn1c(CNC(=O)COc2ccc(C(C)C)cc2)nnc1SCC(=O)Nc1cc(F)ccc1C,1.5%,20.2,-6.0%
O=C(CCCOc1ccccc1)N1CCCCC1,-1.0%,-18.9,3.98µM*
Cc1cccc2cc(C#N)c(SCC(=O)N3CCC(C)CC3)nc12,?,-23.8,?
O=C1c2ccccc2C(=O)N1c1ccc(-c2nc3ccccc3o2)cc1,13.8%,?,.
CC#CCCCC(=O)Nc1ccccc1C(=O)O,-5.8%,?,-17.8%
Cc1noc(C)c1COc1cccc(C(=O)Nc2ccccc2N2CCOCC2)c1,4.9%,?,-11.5%
CCOc1ccc(/C=C2/SC(=S)N(n3c(C)ccc3C)C2=O)cc1,?,?,-4.4%
Cc1ccc(-c2nnc(CSc3nnc(COc4ccccc4)n3-c3ccccc3)o2)cc1,-10.8%,9.1,-21.8%
S=C(NCC1CCCO1)Nc1ccccc1Cl (stereo not drawn),0.3%,-16.8,12.6µM*
Cc1cc(C)c(S(=O)(=O)Nc2ccnc(-c3cccnc3)n2)c(C)c1,1.7%,.,.
O=C(OCn1ncc(Br)c(Br)c1=O)c1ccc(F)cc1,0.0891µM*,-10.3,22.4µM*
COc1cc(C)c(S(=O)(=O)N2CCOCC2)cc1C,-2.4%,-100.0*,-8.8%
CCN(CC)CCCN1C(=O)c2oc3ccccc3c(=O)c2C1c1cc(OC)ccc1OC (stereo not drawn),4.3%,?,-14.8%
CN1/C(=C\C=C2/C(=O)Oc3ccccc3C2=O)C(C)(C)c2ccccc21,-0.6%,-90.5*,-12.0%
CCC1=C2CC[C@H]3C(=O)N(C)C(=O)[C@H]3[C@H]2[C@@]2(C)C(=O)N(CC3CC3)C(=O)N2C1=O,2.2%,.,-13.4%
O=C(NCc1ccco1)C1CCCCC1,0.1%,.,.
O=C(N/N=C/c1sc(=O)n(-c2ccccc2)c1Cl)c1ccncc1,10µM*,52.1,-21.7%
CC(=O)[C@@H]1[C@@H](C(=O)c2ccccc2)[C@]2(C(=O)Nc3ccccc32)[C@H]2C=Cc3cc(F)ccc3N12,?,2.9,-19.4%
Cc1cc2cc(C(c3nnnn3CC3CCCO3)N3CCCc4ccccc43)c(=O)[nH]c2cc1C (stereo not drawn),2.51µM*,?,?
C=C(C)C(=O)OCCCCCC,7.9%,.,0.5%
CCN(CC)C(=O)C1CCCc2c1[nH]c1ccc(Cl)cc21 (stereo not drawn),-1.3%,-93.2*,-29.4%
CCOC(=O)CN1C(=O)N[C@@H](c2cccc(C(F)(F)F)c2)[C@@H](C(=O)OC)[C@H]1C,3.1%[13.5 µM],.,2.8%
COC(=O)C1=C(C)C(c2ccc(OC)cc2)NC(=S)N1 (stereo not drawn),8.91µM*,-0.5,-12.4%
SMILES,ALDH1A1 block,PNC assembly inh,HPGD inh
COc1ccc2nc(NNC(=O)C3COc4ccccc4O3)sc2c1 (stereo not drawn),-10.8%,9.9,-14.2%
O=C1CCC/C(=N/NC(=O)C2CCN(S(=O)(=O)c3cccs3)CC2)C1,4.1%,?,-2.5%
Cc1ccc(/C=N/NC(=O)c2ccc(Br)o2)s1,6.9%,-97.9*,-13.0%
CCn1c(SCC(=O)c2cccs2)nnc1-c1cccs1,?,41.0,.
COc1cc2c(c(OC)c1OC)C(c1ccc(C)cc1)CC(=O)O2 (stereo not drawn),?,.,-21.9%
COc1ccc2ccccc2c1/C=C\C(=O)c1ccccc1,1.1%[13.5 µM],.,-1.9%
CCOC(=O)NC(NC(=S)Nc1ccc(OC)cc1)C(Cl)(Cl)Cl (stereo not drawn),2.6%,5.3,-5.2%
O=C(CSc1nnc2ccccn12)Nc1cccc(S(=O)(=O)N2CCOCC2)c1,8.5%,-10.8,-11.0%
Cc1nc2cnc(Oc3ccccc3)nc2n(CCc2ccccc2)c1=O,?,.,-3.1%
CCOC(=O)c1ccc(N2C(=O)CC(Sc3nnc(C)s3)C2=O)cc1 (stereo not drawn),1µM*,-24.7,28.2µM*
Cc1cc(N2CCCC2)c(C)cc1C=O,14.1µM*,43.6,-6.9%
CN(C)CCNc1oc(COc2ccc(Cl)cc2Cl)nc1C#N,0.3%,36.8,-9.8%
Cc1cccc2cc(C(c3nnnn3CC3CCCO3)N3CCCC4(CCCCC4)C3)c(=O)[nH]c12 (stereo not drawn),?,-2.7,-10.8%
CCC(C(=O)Nc1cc(C)nn1-c1nc(C)cc(C)n1)c1ccccc1 (stereo not drawn),?,33.9,-14.5%
COC(=O)C1C(c2ccc(N(C)C)cc2)C(C(=O)OC)S(=O)(=O)CS1(=O)=O (stereo not drawn),10µM*,.,.
CCOC(=O)CCN1C(=O)[C@H]2[C@H]3[C@H](O)[C@H](O)C/C(=N/NC(=O)OCc4ccccc4)[C@@H]3CC[C@@H]2C1=O,-2.3%[13.5 µM],.,.
COc1ccc(Cc2noc(CN3CCNC(=O)CC3)n2)cc1OC,7.0%,.,.
CCn1cc(C(=O)N2CCCC2)c(=O)c2cc(S(=O)(=O)N3CCOCC3)ccc21,3.6%,18.3,0.7%
COc1cc2c(cc1OC)C1=C(C#N)CN(C3CCCCC3)CN1CC2,?,25.0,?
CCN(Cc1ccccc1)S(=O)(=O)c1ccc(C(=O)N2CCN(c3nc4ccccc4s3)CC2)cc1,-1.9%,56.5,-18.7%
COc1ccc([N+](=O)[O-])c(OC)c1C(=O)NC(=O)Nc1c(F)cc(F)cc1F,1.9%,.,.
COc1ccc(NC(=O)CCC(=O)NCCO)cc1,-1.3%,.,.
CCN(Cc1ccccc1)S(=O)(=O)c1ccc(S(=O)(=O)N(Cc2ccccn2)Cc2ccco2)cc1,13.2%,?,-5.2%
CCOC(=O)C(C)Sc1nnc(Cc2cc(=O)[nH]c(=O)[nH]2)n1-c1ccc(Cl)cc1 (stereo not drawn),1.6%,16.6,-10.7%
O=C(CSc1nnc(CNc2ccc(F)cc2)n1CC1CCCO1)Nc1ccccc1 (stereo not drawn),?,?,-4.1%
SMILES,ALDH1A1 block,PNC assembly inh,HPGD inh
Cc1ccc(SCCNS(=O)(=O)c2ccc3c(c2)OCCO3)cc1,1.41µM*,120.0,-9.7%
Cc1ccccc1OCC(=O)NN1C(=O)C2C3C=CC(O3)C2C1=O (stereo not drawn),8.91µM*,.,.
Cc1cc(C)nc(NS(=O)(=O)c2ccc(NC(=O)Nc3ccccc3)cc2)n1,2.1%,.,.
O=C(/C=C/c1ccccc1)NC(=S)Nc1ccc(N2CCOCC2)cc1,?,?,-2.1%
CCSc1nnc2n1C(C)(C)Cc1ccccc1-2,-4.3%,?,-10.8%
Cc1cc(=O)oc2cc(OCc3ccc(C(=O)OCC(=O)Nc4ccccc4OC(F)F)cc3)ccc12,?,21.9,?
C=C(C)CSc1cc(C)c(C#N)c2nc3ccccc3n12,21.8%,-93.2*,?
COc1ccc(CCN2CC(C#N)=C3c4cc(OC)c(OC)cc4CCN3C2)cc1OC,?,-6.8,7.08µM*
O=C(CSc1nnc(-c2cccs2)n1-c1ccccc1)c1ccc2c(c1)OCCO2,-6.4%,-17.8,.
Cn1c(SCC(=O)c2ccccc2)nnc1-c1cccnc1,?,?,-10.8%
CCCC(=O)NCCc1ccc(F)cc1,-2.6%,?,?
Cc1ccc(COc2ccsc2-c2n[nH]c(=S)n2C)cc1,20µM*,5.6,?
CCOC(=O)c1nn(-c2ccc(F)cc2)c2nc(Nc3ccccc3)cc(=O)n12,?,19.2,-17.9%
COc1ccc2ccccc2c1C(=O)/C=C\c1ccoc1,20µM*,-10.9,?
